High-throughput results as filed in PubChem BioAssay.
In the library only some 3.3% were active in any assay of this set; here they are far more common.
VACV Venus inh: vaccinia inhibition (Venus reporter) | AID 720580 | actives 0.46% (n = 330,000) | Potency, µM (top dose mostly 36.5 µM), actives largely listed as inhibitors | Vaccinia virus Venus reporter expression, fluorescence; calls by dose curve; tested in A549 cells; also: nearly all actives have a fitted effect of over 30% in size
Vaccinia mCherry: inhibitors of vaccinia virus infection (mCherry reporter signal) | actives 0.63% (n = 310,000) | Vaccinia virus mCherry reporter infection, fluorescence | Potency, µM (titrated, usually from 36.5 µM), usual class: inhibitors; calls by dose curve; tested in A549 cells; also: nearly all actives have a fitted effect of over 35% in size
HCV inh: inhibitors of hepatitis C virus infection; Huh7.5.1 HCVcc-Cre infection, luciferase reporter, 44 h; Potency, µM (titrated, usually from 41.8 µM), most hits filed as inhibitors; actives 3.4% (n = 340,000); AID 651820; active = well fitted inhibition curve with a large enough effect; inconclusive = small, poorly fitted or top-dose-only effect, or another doubt; inactive = no such curve, though single readings can be large or run the other way
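Infectious HCV cell culture screen: compound-treated cells (1,000/well, pre-plated 4 h) are infected with HCVcc-Cre at roughly 0.5 moi and grown 44 h. Infection is quantified by luciferase signal after 15 min substrate incubation at room temperature.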
Hits are given with their value; . = inactive; ? = inconclusive; / = no result given; ! = not confirmed by another sample; [ ] = remark or other dose.

SMILES	VACV Venus inh	Vaccinia mCherry	HCV inh
COC(=O)c1c(-c2ccc(Cl)cc2)noc1N1CCN(c2cc(C)ccc2C)CC1	.	.	/
COc1ccc(C(c2nnnn2CC2CCCO2)N2CCN(c3ccccc3)CC2)cc1 (stereo not drawn)	.	/	.
CCCC[C@H]1COCCS(=O)(=O)N1Cc1ccc(C)cc1	2.2µM	?	.
Cc1cc(-c2ccnc(-n3ncc(C(=O)NCC(C)(C)N4CCOCC4)c3C)n2)c(C)s1	.	.	/
O=C(COC(=O)c1ccc([N+](=O)[O-])o1)Nc1ncc(Cl)cc1Cl	.	.	.
COc1ccc(Cn2c(=O)oc3ccccc32)cc1OC	.	.	/
COc1ccccc1NC(=O)NNC(=O)c1cc2ccccc2cc1O	/	/	.
FC(F)(F)c1cccc(OCC2CNC(=S)O2)c1 (stereo not drawn)	?	?	.
COc1ccc(/C=C/C(=O)NCC2Cc3cccc(-c4nc(C)cnc4C)c3O2)cc1OC (stereo not drawn)	.	.	/
COc1cc(-c2cc(N)n(S(=O)(=O)c3ccc(F)cc3)n2)cc(OC)c1OC	?	.	?
CCCC[C@H]1COCCS(=O)(=O)N1Cc1ccc(F)cc1	.	.	.
COc1ccc(N2CCN(C(=O)CCCOc3cc(=O)n(C)c4ccccc34)CC2)cc1	/	/	.
COc1ccc(/C=N/NC(=O)c2nc(-c3ccccc3)n(-c3ccccc3)n2)c(O)c1	?	3.16µM	?
CCOC(=O)N1CCN(S(=O)(=O)c2cc(OCC(=O)NC3CCCCC3)c(C)cc2Cl)CC1	/	/	.
Cc1cc(C)n(CC(=O)N2CCC(n3c(C(C)C)nc4cccnc43)CC2)n1	.	.	/
CC12CC(NC(=O)N1c1cccc(C(=O)NCc3ccc4c(c3)OCO4)c1)c1cc(Cl)ccc1O2 (stereo not drawn)	?	?	25µM
CC(=O)[C@H]1CC[C@H]2[C@@H]3C=CC4=CC(=O)CC[C@@]4(C)[C@@H]3CC[C@]12C	?	.	0.56µM
CCN(CC(=O)Nc1c(F)cccc1F)C(=O)C1CC1C (stereo not drawn)	.	.	.
Clc1ccc(-c2nn3c(-c4ccccc4)nnc3s2)cc1	/	/	.
COc1ccc(O)c(/C=N/n2c(-c3ccco3)csc2=Nc2cccnc2)c1	.	.	.
CCOC(=O)C1(Cc2ccc(OC)cc2)CCN(S(C)(=O)=O)CC1	.	.	.
Cc1ccc(Cn2ncc(Cl)c(Cl)c2=O)cc1	?	.	11µM
O=S(=O)(Nc1cccc(-n2cnnn2)c1)c1ccccc1F	/	/	.
C#CC[N+](C)(C)CCCCCCCCCCCC	7.9µM	8.9µM	?
O=C(NCC1CCCO1)c1ccc(COc2ccccc2)cc1 (stereo not drawn)	.	.	.
SMILES	VACV Venus inh	Vaccinia mCherry	HCV inh
CN(C)CCN(C(=O)c1ccc2c(c1)CCCC2)c1nc2cc3c(cc2s1)OCCO3	.	.	?
Cc1cn(CC(=O)NCCc2ccccn2)c(=O)[nH]c1=O	.	.	2.8µM
N/N=C1\CCCc2c1[nH]c1ccc([N+](=O)[O-])cc21	.	.	.
O=[N+]([O-])c1ccc2[nH]c3c(c2c1)CCCC3	/	/	11.2µM
COc1ccc(CNC(=O)Cn2cnc3c(SC)nc(N)nc32)cc1	.	.	8.9µM
Cn1cccc1-c1cc(C(=O)N/N=C/c2ccccc2Cl)[nH]n1	/	/	.
C/C=C(\C)CN1CCCC(N(C)CCc2ccc(OC)c(OC)c2)C1 (stereo not drawn)	/	/	.
COc1ccc2c(c1)c(C(O)CN1CCN(Cc3ccc4c(c3)OCO4)CC1)c(C)n2C (stereo not drawn)	.	.[1.46 µM]	?
COc1cccc(NC(=O)CSc2cc(C)c3ccccc3n2)c1	.	.	/
CCOC(=O)c1c(-c2ccccc2)oc2ccc(N(C(C)=O)S(=O)(=O)c3cc(C)ccc3C)cc12	.	.	/
O=C(O)CCN1C(=O)c2ccc(NC(=O)COc3ccccc3)cc2C1=O	.	.	.
COc1ccc(-c2cc(N)n(S(=O)(=O)c3ccc(F)cc3)n2)cc1OC	?	7.1µM	10µM
COc1ccc(-c2oc(=O)c3cc(OC)c(OC)cc3c2-c2ccc3c(c2)OCO3)cc1	.	.	?
Cc1c(N=C2N=C(NC(=O)NC(C)(C)C)c3ccccc32)c(=O)n(-c2ccccc2)n1C	/	/	.
CC1(C)Cc2c(c(N3CCOCC3)nc3sc(C(=O)Nc4ccc(Cl)cc4)c(N)c23)CO1	.	.	.
C(C#CCCCCCCCCC[n+]1ccccc1)#CCCCCCCCCC[n+]1ccccc1	10µM	10µM	?
COc1ccc2c(c1)CCc1c(C(=O)NCc3ccc(Cl)cc3)noc1-2	.	.	.
Cc1nnc(SCC(=O)Nc2cccc(S(=O)(=O)N(C)c3ccccc3)c2)s1	.	.	7.08µM
Cc1ccc2[nH]c(=O)c(CN(Cc3ccco3)S(=O)(=O)c3c(C)ccc4nsnc34)cc2c1	.	.	7.1µM!
NC(=S)n1[nH]c(-c2ccc([N+](=O)[O-])cc2)c(N=Nc2cccc([N+](=O)[O-])c2)c1=O	.	.	10µM
CCOc1ccc(Nc2nc(-c3cccnc3)cs2)cc1	.	.	.
COc1ccccc1NC(=O)CN1C(=O)C(c2ccc(F)cc2)=NC12CCCCC2	.	.	/
CC1=C(C(=O)N2CCOCC2)CC(CC(=O)NCc2cccs2)C(=O)N1Cc1ccccc1 (stereo not drawn)	.	.	/
Cc1cccc(Cn2c(CNC(=O)c3ccccc3)nc3ccccc32)c1	.	.	/
CC(=O)NC1=NN(C(C)=O)C2(CCCCC2)S1	.	.	2.82µM
SMILES	VACV Venus inh	Vaccinia mCherry	HCV inh
CNC(=S)N(CCc1c(C)[nH]c2ccc(C)cc12)Cc1cc(OC)c(OC)c(OC)c1	.	?	.
COc1ccccc1NC(=O)c1c(NC(=O)c2ccco2)sc2c1CCC2	.	.	?
CC(=O)OC(C=C(C)C)C/C(C)=C/COc1c2ccoc2cc2oc(=O)ccc12 (stereo not drawn)	?	?	.[8.37 µM]
Cn1c(=O)c2c(c3ccccc31)OC(=O)CC2c1ccccc1 (stereo not drawn)	.	.	/
Cc1cc(OCCCCCNCCO)cc(C)c1Cl	/	/	12.6µM
CCCNC(=O)CSc1nc2[nH]ncc2c(=O)[nH]1	/	/	.
O=C(Nc1ncc(Cc2cccc(Cl)c2)s1)c1cccs1	?	.	22µM
CCn1c2ccccc2c2cc(N)ccc21	.	/	.
CCc1cccc(C)c1NC(=S)NCCc1c(C)[nH]c2ccc(C)cc12	?	18µM	35µM
CC(C)(C)c1cc(CCC(=O)NNC(=S)NC(=O)c2ccccc2)cc(C(C)(C)C)c1O	/	/	2.8µM
COC(=O)c1cc(C(=O)N2CCN(c3cccc(C)c3C)CC2)cc([N+](=O)[O-])c1	.	?	?
Cc1cc(C(=O)c2ccc3ccccc3c2)c(C)o1	/	/	.
CC(=O)c1ccc(OCC(=O)c2cc(C)n(-c3ccc4c(c3)OCO4)c2C)cc1	.	.	13µM
COC(=O)c1ccc(/C=N/Nc2nc(-c3ccc(C)cc3)cs2)cc1	?	13µM	.
